Key:
Test in all cases: cross-link between two proteins; affinity purification or IP with mass spectrometry; cross-linking mass spectrometry
[1] = biological target: Ribosomal RNA-processing protein 15 (UniProt Q06511)
[2] = biological target: Ribosome biogenesis protein BRX1 (UniProt Q08235)
[3] = biological target: Ribosome biogenesis protein NSA1 (UniProt P53136)
[4] = biological target: Ribosome biogenesis protein SSF1 (UniProt P38789)
[5] = biological target: Ribosome production factor 1 (UniProt P38805)

Ribosome biogenesis protein SSF1, P38789, sequence (P38789 whole entry): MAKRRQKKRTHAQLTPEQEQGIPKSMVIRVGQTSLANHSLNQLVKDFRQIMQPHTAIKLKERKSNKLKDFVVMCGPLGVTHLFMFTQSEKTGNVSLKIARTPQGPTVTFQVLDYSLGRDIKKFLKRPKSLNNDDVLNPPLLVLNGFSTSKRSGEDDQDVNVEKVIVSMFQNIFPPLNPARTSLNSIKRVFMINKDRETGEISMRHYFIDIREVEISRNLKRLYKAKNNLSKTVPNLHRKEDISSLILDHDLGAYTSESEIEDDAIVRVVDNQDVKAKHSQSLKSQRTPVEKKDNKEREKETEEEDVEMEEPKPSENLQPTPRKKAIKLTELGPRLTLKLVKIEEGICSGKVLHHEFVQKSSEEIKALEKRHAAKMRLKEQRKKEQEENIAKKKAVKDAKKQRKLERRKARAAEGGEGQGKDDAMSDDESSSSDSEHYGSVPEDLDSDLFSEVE
UniProt P53136, sequence (P53136 whole entry): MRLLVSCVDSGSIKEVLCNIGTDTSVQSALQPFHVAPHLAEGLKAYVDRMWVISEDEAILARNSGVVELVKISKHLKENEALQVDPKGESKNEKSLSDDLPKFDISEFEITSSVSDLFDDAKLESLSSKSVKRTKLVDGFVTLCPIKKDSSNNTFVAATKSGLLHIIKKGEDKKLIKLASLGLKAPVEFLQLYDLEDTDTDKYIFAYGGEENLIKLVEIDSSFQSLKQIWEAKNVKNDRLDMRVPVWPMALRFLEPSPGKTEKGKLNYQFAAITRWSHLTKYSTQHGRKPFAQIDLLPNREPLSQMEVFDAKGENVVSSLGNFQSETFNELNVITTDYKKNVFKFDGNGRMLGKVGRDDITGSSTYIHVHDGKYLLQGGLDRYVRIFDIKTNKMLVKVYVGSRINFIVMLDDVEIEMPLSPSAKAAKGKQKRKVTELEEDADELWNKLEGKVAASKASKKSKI
UniProt Q06511, sequence (Q06511 whole entry): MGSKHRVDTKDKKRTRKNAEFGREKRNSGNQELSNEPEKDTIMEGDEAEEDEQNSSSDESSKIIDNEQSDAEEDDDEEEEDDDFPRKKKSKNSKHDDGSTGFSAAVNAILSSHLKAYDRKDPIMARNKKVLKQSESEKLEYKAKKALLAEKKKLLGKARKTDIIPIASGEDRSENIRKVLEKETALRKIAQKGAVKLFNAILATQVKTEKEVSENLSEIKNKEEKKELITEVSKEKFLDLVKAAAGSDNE
UniProt Q08235, sequence (Q08235 whole entry): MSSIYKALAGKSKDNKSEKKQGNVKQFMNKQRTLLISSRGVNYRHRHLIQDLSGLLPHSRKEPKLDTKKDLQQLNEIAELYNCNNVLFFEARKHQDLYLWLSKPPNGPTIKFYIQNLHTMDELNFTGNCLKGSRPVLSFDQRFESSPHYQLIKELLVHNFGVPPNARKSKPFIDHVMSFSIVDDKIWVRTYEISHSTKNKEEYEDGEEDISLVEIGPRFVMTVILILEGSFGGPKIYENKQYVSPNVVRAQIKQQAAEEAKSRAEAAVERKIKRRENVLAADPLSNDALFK
Ribosome production factor 1, P38805, sequence (P38805 whole entry): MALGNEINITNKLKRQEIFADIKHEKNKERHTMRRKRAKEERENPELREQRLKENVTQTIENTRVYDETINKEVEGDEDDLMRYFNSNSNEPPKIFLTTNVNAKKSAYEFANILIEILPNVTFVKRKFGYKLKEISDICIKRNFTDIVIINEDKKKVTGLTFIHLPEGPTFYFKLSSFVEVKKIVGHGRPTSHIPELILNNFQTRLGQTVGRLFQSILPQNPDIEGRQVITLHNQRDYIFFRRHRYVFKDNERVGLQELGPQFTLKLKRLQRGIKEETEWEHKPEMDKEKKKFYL

## Ribosome biogenesis protein SSF1, P38789
[1]
  listed as a hit: yes
[2]
  listed as a hit: yes

## Ribosome production factor 1, P38805
[3]
  listed as a hit: yes

## Large ribosomal subunit protein uL29A, P0CX84
[4]
  listed as a hit: yes

## Large ribosomal subunit protein uL22A, P05740
[5]
  listed as a hit: yes

From PMC6340896
